From ChEMBL document CHEMBL1201862, “PubChem BioAssay data set” (2004)
The whole screen tested about 400,000 compounds, of which about 2,100 (0.53%) were called active. About 14% were inconclusive and are not listed. The rule behind the calls is not given here. Only a selection was taken, and actives are over-represented in it overall.

Biological target: Ataxin-2 (Homo sapiens) (UniProt Q99700)
Experiment: qHTS for Inhibitors of ATXN expression.
Type: functional

Sequence of Ataxin-2 (Homo sapiens) (Q99700 whole entry): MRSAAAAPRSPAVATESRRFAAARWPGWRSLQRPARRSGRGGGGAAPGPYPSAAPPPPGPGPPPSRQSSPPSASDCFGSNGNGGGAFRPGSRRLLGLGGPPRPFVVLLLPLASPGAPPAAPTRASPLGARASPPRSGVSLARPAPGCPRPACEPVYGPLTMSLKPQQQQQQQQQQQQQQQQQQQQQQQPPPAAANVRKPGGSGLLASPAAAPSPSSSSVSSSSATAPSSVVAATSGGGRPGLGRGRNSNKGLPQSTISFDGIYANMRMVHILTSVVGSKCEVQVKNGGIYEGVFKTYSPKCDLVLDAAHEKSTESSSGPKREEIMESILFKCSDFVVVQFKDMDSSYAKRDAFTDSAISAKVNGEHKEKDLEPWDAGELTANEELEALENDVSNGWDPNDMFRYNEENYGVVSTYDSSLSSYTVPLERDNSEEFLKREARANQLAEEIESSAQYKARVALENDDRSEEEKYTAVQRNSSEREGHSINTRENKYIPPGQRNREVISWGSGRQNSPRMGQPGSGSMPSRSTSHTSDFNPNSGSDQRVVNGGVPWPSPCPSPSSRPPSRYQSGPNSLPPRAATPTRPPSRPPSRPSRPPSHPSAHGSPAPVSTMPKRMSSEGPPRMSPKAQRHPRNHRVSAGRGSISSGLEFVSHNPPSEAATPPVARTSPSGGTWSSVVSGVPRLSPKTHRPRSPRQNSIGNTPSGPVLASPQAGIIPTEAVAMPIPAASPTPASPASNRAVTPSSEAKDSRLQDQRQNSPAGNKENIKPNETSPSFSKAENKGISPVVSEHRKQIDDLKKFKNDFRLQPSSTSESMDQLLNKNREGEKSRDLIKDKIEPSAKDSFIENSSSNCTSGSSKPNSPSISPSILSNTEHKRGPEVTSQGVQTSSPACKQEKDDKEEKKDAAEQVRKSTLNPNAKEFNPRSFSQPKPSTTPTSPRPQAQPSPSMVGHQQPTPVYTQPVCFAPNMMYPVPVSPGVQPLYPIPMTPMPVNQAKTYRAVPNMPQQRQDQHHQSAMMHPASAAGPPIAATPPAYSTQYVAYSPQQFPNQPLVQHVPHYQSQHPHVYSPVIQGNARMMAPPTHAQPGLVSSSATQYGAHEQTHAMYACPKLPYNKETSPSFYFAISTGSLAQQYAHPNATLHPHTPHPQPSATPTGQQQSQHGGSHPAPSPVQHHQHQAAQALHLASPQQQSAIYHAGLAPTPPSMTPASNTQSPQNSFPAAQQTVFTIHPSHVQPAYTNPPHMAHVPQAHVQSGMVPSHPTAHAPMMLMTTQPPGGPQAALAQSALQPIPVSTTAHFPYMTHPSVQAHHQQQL

Compound	Potency
OC(COc1ccc(Cl)cc1)CSc1ccccn1 (stereo unspecified)	inactive
O=C(O)c1ccc(NS(=O)(=O)c2ccc(NC(=O)c3ccccc3Cl)cc2)cc1	inactive
O=C(O)C(=O)/C(=C\c1ccc(Cl)cc1)c1ccc2ccccc2n1	inactive
O=C(Cn1nc(C(F)(F)F)c2c1CCCC2)Nc1ccc(Cl)cc1	39.8 µM (active)
O=C1c2cccc3cc([N+](=O)[O-])cc(c23)C(=O)N1CC1CCCO1 (stereo unspecified)	inactive
CC(C)CC1C(=O)N(Cc2cn(CCC3OCCCO3)nn2)CCS(=O)(=O)N1Cc1ccc(-c2ccc(Cl)nc2)cc1 (stereo unspecified)	31.6 µM (active)
CCOC(=O)c1cc2c(=O)n3ccccc3nc2n(Cc2ccccc2)c1=N	inactive
COC(=O)C1=CN(CCOC23CC4CC(CC(C4)C2)C3)C=C(C(=O)OC)C1c1ccsc1	inactive
CN1CCN(c2ccc3sc(-n4ccc5ccccc54)nc3c2)CC1	39.8 µM (active)
CCOc1ncccc1C(=O)Nc1nc(C(C)(C)C)cs1	39.8 µM (active)
CC(C)(C)c1cc(C(=O)NN)n(Cc2ccc(F)cc2)n1	inactive
CO/C(O)=C1\C(C)=NC2=C(C(=O)CC(C)(C)C2)C1c1cnn(C)c1C (stereo unspecified)	inactive
COC(=O)C1C2CC3c4[nH]c5cc(OC)ccc5c4CCN3CC2CC(OC2CCCCO2)C1OC (stereo unspecified)	inactive
O=C(C=Cc1ccccc1)CC(c1ccccc1)N1CCOCC1 (stereo unspecified)	28.2 µM (active)
Cc1cc(C)cc(CC2CC(=O)N(c3cc(C)ccc3C)C2=O)c1 (stereo unspecified)	inactive
CCc1ccc(C2=C(C)C(N3CCC(C(=O)Nc4ccc(F)cc4)CC3)=NS2(=O)=O)cc1	39.8 µM (active)

Compound	Potency
Nc1ccc2c(C(F)(F)F)cc(=O)oc2c1	inactive
CC1=CC2=NC(=O)/C(=C/c3coc4ccc(Cl)cc4c3=O)C(=N)N2O1	inactive
COc1cccc(C2C=C(c3ccc(OC)cc3OC)Nc3nnnn32)c1 (stereo unspecified)	inactive
Cc1cc(=O)oc2c(CN3CC(C)OC(C)C3)c(O)c(Cl)cc12 (stereo unspecified)	inactive
C=CCn1c(=O)c(C#N)cc2c(=O)n3ccccc3nc21	inactive
CCOC(=O)C1CCN(S(=O)(=O)c2cc3c(cc2C)NC(=O)CO3)CC1	inactive
CCCCn1c(=O)nc2n(-c3ccccc3)c3ccccc3cc-2c1=O	inactive
O=C(COCc1cc(-c2ccco2)on1)NC1CCCCC1	inactive
COc1ccc(NC(=O)c2sc3nc(N4CCOCC4)c4c(c3c2N)CCCC4)cc1	inactive
CC(C)(C)NC(=O)C(c1ccc(-c2ccccc2)cc1)N(C[C@H]1CC[C@@H]([C@@H]2CC[C@H](CO)O2)O1)C(=O)c1ccc(-c2ccccc2)cc1 (stereo partly specified)	35.5 µM (active)
CCc1ccc(OCCSc2nc3ccccc3n2CCC(=O)O)cc1	inactive
CN(C)CCNC(=O)C1CCN(Cc2cc3ccccc3n2Cc2ccccc2)CC1	28.2 µM (active)
S=C(Nc1ccc2nc(-c3ccccn3)c(-c3ccccn3)nc2c1)N1CCCCCC1	inactive
CCCCNC(=O)c1ccc(Cn2c(=S)[nH]c3c([nH]c4ccc(OC)cc43)c2=O)cc1	39.8 µM (active)
CCOc1ccc(CCNC(=O)C2CC(=O)N(Cc3ccc(OC)cc3)C2)cc1OCC (stereo unspecified)	inactive
